{"source": "PubChem BioAssay (Tox21)", "note": "Records with an inconclusive call do not appear. Entries that show only a call come without a potency. A number with no mark means an inactive call. The source made the active and inactive calls. The call rests on the fitted dose curve; in most records, active means well fitted activation curve with a large enough effect in the signal ratio in the repeat runs (not every such curve was filed as active); inconclusive means weak or mixed curves; inactive means flat fitted curve, though single readings scatter; the % refers to the signal ratio."}
{"test": "p53 small molecule agonists, cell-based qHTS assay (AID 1963582)", "settings": "HCT-116 p53RE-bla reporter, beta-lactamase FRET ratio, 16 h; series mostly up to 66 µM", "excerpt": "National Center for Advancing Translational Sciences [NCATS]\nDivision of Preclinical Innovation [DPI]\nU.S. Environmental Protection Agency [EPA]\nNational Institutes of Environmental Health Sciences [NIEHS]\nNational Toxicology Program [NTP]\nU.S. Food and Drug Administration [FDA]\np53, a tumor suppressor protein, is activated following cellular insult, including DNA damage and other cellular stresses. The activation of p53 regulates cell fate by inducing DNA repair, cell cycle arrest, apoptosis, or cellular senescence. The activation of p53, therefore, is a good indicator of DNA damage and other cellular stresses. […] The activation of the reporter gene under culture conditions can be detected by fluorescence intensity. This cell line was used to screen the Tox21 10K compound library in a 1536-well plate format and to identify agonists that activate the p53 signaling pathway.\nTox21 Assay Protocol Summary:\nThe p53RE-bla cells were dispensed at 4,000 cells/5 ul/well in 1536-well black wall/clear bottom plates using a Multidrop dispenser. After the assay plates were incubated at a 37 C/5% CO2 incubator for 5 hours, 23 nL of compounds dissolved in DMSO, positive controls or DMSO only was transferred to the assay plate by a pin tool. The plates were incubated at 37 C for 16 hours. After 1 uL of LiveBLAzerTM B/G FRET substrate was added using a Flying Reagent Dispenser, the plates were incubated at room temperature for 2 hours, and fluorescence intensity was measured by an Envision plate reader."}
{"smiles": "CCCCNC(=S)NCCCC", "Potency": "inactive"}
{"smiles": "CC[C@H]1OC(=O)[C@H](C)[C@@H](O[C@H]2C[C@@](C)(OC)[C@@H](O)[C@H](C)O2)[C@H](C)[C@@H](O[C@@H]2O[C@H](C)C[C@H](N(C)C)[C@H]2O)[C@](C)(O)C[C@@H](C)CN(C)[C@H](C)[C@@H](O)[C@]1(C)O", "Potency": "inactive"}
{"smiles": "Cc1cc2cc3c(C)cc(=O)oc3c(C)c2o1", "Potency": "inactive"}
{"smiles": "O=C(c1ccccc1)c1ccccc1", "Potency": "inactive"}
{"smiles": "O=C1C=CC(=O)N1c1cccc(N2C(=O)C=CC2=O)c1", "Potency": "inactive"}
{"smiles": "CC(C)(c1ccccc1)c1ccccc1", "Potency": "inactive"}
{"smiles": "C=CC(=O)[O-].C=CC(=O)[O-].[Zn+2]", "Potency": "inactive"}
{"smiles": "CCCOC(=O)CCCCC(=O)OCCC", "Potency": "inactive"}
{"smiles": "O=C(O)CCc1nc2ccccc2[nH]1", "Potency": "inactive"}
{"smiles": "Nc1c(Cl)cc(Cl)cc1[N+](=O)[O-]", "Potency": "inactive"}
{"smiles": "CCCCCCCCCCCCCOS(=O)(=O)O", "Potency": "inactive"}
{"smiles": "CCCCC(CC)COC(=O)CCCCC(=O)OCc1ccccc1", "note": "(stereo not given)", "Potency": "inactive"}
{"smiles": "CCn1nc(C(=O)O)c(=O)c2cc3c(cc21)OCO3", "Potency": "inactive"}
{"smiles": "CCCCCCCCCCCCCCCC(=O)OC/C=C(C)/C=C/C=C(C)/C=C/C1=C(C)CCCC1(C)C", "Potency": "inactive"}
{"smiles": "Nc1ccn([C@H]2CS[C@@H](CO)O2)c(=O)n1", "Potency": "inactive"}
{"smiles": "COc1cc([N+](=O)[O-])ccc1N", "Potency": "inactive"}
{"smiles": "Cc1onc(-c2c(Cl)cccc2Cl)c1C(=O)N[C@@H]1C(=O)N2[C@@H]1SC(C)(C)[C@@H]2C(=O)O", "Potency": "inactive"}
{"smiles": "CCCCCC", "Potency": "inactive"}
{"smiles": "Nc1ccc([N+](=O)[O-])cc1O", "Potency": "inactive"}
{"smiles": "CCCCCCCCCOC(=O)CCCCC(=O)OCCCCCCC", "Potency": "inactive"}
{"smiles": "CC(C)OC(=O)CCC(=O)OC(C)C", "Potency": "inactive"}
{"smiles": "CC1=NN(c2cc(Cl)c(S(=O)(=O)O)cc2Cl)C(=O)C1N=Nc1ccc(S(=O)(=O)O)cc1", "note": "(stereo not given)", "Potency": "inactive"}
{"smiles": "O=C(CC(=O)C(F)(F)F)c1ccccc1", "Potency": "inactive"}
{"smiles": "CN(C)CC/C=C1\\c2ccccc2COc2ccccc21", "Potency": "inactive"}
{"smiles": "O=C(O)COC(=O)Cc1ccccc1Nc1c(Cl)cccc1Cl", "Potency": "inactive"}
{"smiles": "COC(=O)[C@@H](N)Cc1ccc(O)c(O)c1", "Potency": "inactive"}
{"smiles": "O=C1CCCCCCCCCCCCCCO1", "Potency": "inactive"}
{"smiles": "CC(C)CCOC(=O)c1ccc(N(C)C)cc1", "Potency": "inactive"}
{"smiles": "CCCCCC[C@@H](O)C/C=C\\CCCCCCCC(=O)O", "Potency": "inactive"}
{"smiles": "C[C@@H]1CC[C@H]2C(C)(C)[C@H]3C[C@@]12CC[C@@]3(C)O", "Potency": "inactive"}
{"smiles": "CC(C)(C)c1cc(CO)cc(C(C)(C)C)c1O", "Potency": "inactive"}
{"smiles": "CCc1cc(C(C)(C)C)c(O)c(C(C)(C)C)c1", "Potency": "inactive"}
{"smiles": "O=C(NCC(O)CO)c1c(I)c(C(=O)NCC(O)CO)c(I)c(N(CCO)C(=O)CO)c1I", "note": "(stereo not given)", "Potency": "inactive"}
{"smiles": "C=C/C=C/C=C/CCCCC", "activation": "-3.72% [at 13.5 µM]"}
{"smiles": "CC(C)OC(=O)OCOP(=O)(CO[C@H](C)Cn1cnc2c(N)ncnc21)OCOC(=O)OC(C)C", "Potency": "inactive"}
{"smiles": "CC(=O)/C(C)=C/C1C(C)=CCCC1(C)C", "note": "(stereo not given)", "Potency": "inactive"}
{"smiles": "Oc1ccc(-c2ccccc2)c(Cl)c1", "Potency": "inactive"}
{"smiles": "CC/C=C1/OC(=O)c2ccccc21", "Potency": "inactive"}
{"smiles": "CC(=O)OC(C)C[N+](C)(C)C", "note": "(stereo not given)", "Potency": "inactive"}
{"smiles": "CC(C)CCCC(C)CC=O", "note": "(stereo not given)", "Potency": "inactive"}
